# An excerpt weighted towards active compounds, which were near 19% of everything screened.
# uPA generation: inhibitors of cell surface uPA generation; cell surface uPA generation assay, qHTS; 330,000 tested, 0.31% active; Potency, µM (top dose mostly 38.3 µM), without a hit: at the highest dose activity change, negative = inhibition, most hits filed as inhibitors; active = well fitted inhibition curve with a large enough effect; inconclusive = small, poorly fitted or top-dose-only effect; inactive = no such curve, though single readings can be large or run the other way; tested in mouse RAW 264.7 cells; note: potency is the fitted concentration of half-maximal effect; nearly all actives have a fitted effect of over 55% in size
# DT40 TDP1 CPT: DT40-hTDP1 cell growth loss with CPT | chicken DT40 Tdp1-/-;hTDP1 cells + 20 nM CPT, ATP luminescence, 48 h | Potency, µM (highest dose often 46.2 µM), for the others: at the highest dose activity change, negative = growth inhibition, hits mostly inhibitors | 420,000 tested, 12% active | AID 686979; note: potency is the fitted concentration of half-maximal effect; nearly all actives have a fitted effect of over 55% in size
#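 Chicken DT40 Tdp1-/- cells stably complemented with human TDP1 were seeded at 400 cells/well in medium containing 20 nM camptothecin, exposed to pin-transferred compounds, and grown at 37 °C for at least 48 hr. Viability was read as ATP luminescence.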
# HT1080-NT tox: kills 2HG-producing HT-1080-NT fibrosarcoma cells; 360,000 tested, 1.6% active; HT-1080-NT fibrosarcoma viability, CellTiter-Glo ATP luminescence, 48 h; Potency, µM (titrated, usually from 46.1 µM), inactives show at the highest dose activity, negative = less viability, most hits filed as cytotoxic;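 note: NT is the 2HG producing partner of a matched IDH1 knockdown line; potency is the fitted concentration of half-maximal effect; 0% = DMSO-treated cells and -100% = media-only wells without cells; nearly all actives have a fitted effect of over 55% in size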
#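 Fibrosarcoma NT cells, 750 per well in 5% FBS RPMI, were exposed to compound for 48 hours. Viability: CellTiter-Glo luminescence.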
# IL1B secr inh: blocks inflammasome-driven IL-1 beta release | activity change, % at 57.5 µM | THP-1 LPS/ATP IL-1B secretion, AlphaLISA, 16 h; active compounds read low | 360,000 tested, 4.7% active | AID 743279; in the data active = activity change below about -50%; inconclusive = mostly about -30% to -49%
#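 Secreted IL-1B measured by AlphaLISA bead assay after 16 h compound exposure of THP-1 cells; compounds (final up to 57.5 uM) added 1 h before LPS (250 ng/mL) and ATP (1.25 mM) stimulation; lower signal means less secretion.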
# HT1080 IDH1KD tx: HT-1080 IDH1 knockdown cell toxicity (counter line). Potency, µM (top dose mostly 46.1 µM), for the others: at the top dose activity, negative = toxicity, actives largely listed as cytotoxic. HT-1080 IDH1 knockdown viability, ATP luminescence, 48 h. 360,000 tested, 2% active;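 note: potency is the fitted concentration of half-maximal effect; 0% = DMSO wells and -100% = cell-free medium wells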
#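 Knockdown cells (IDH1KD HT-1080) received compounds 2 h after plating at 750 cells/well and were kept 48 h at 37 °C in 5% FBS RPMI. A CellTiter-Glo luminescence read gave % activity for curve fitting.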
# DT40 TDP1 no CPT: qHTS for Inhibitors of human tyrosyl-DNA phosphodiesterase 1 (TDP1): qHTS in cells in absence of CPT. DT40 Tdp1-/- hTDP1 cells, no CPT, ATP luminescence, 48 h. Potency, µM (highest dose often 46.2 µM), without a hit: at the top dose activity change, negative = growth inhibition, most hits filed as inhibitors. 420,000 tested, 15% active. AID 686978, 2013; note: potency is the fitted concentration of half-maximal effect; nearly all actives have a fitted effect of over 55% in size
#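 Chicken DT40 Tdp1-/- cells complemented with human TDP1, screened without camptothecin (DMSO vehicle only), 400 cells/well. Compounds pin-transferred, cells incubated at 37 °C for at least 48 hr. Growth read as ATP-dependent luminescence (CellTiter-Glo, 30 min at RT).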
# * marks the source's active call; other numbers are inactive results; ? = inconclusive; · = not tested or not shown; [ ] = another dose, or the depositor's remark. Unless noted, calls come from the whole dose curve; as a rule, active = well fitted curve in the direction sought with a large enough effect; inconclusive = small, poorly fitted or top-dose-only effect, or another doubt; inactive = no such curve, though single readings can be large; an effect the other way counts as inactive or inconclusive. Unless noted, % is set by controls: 0 for no effect and ±100 for the full control effect.
SMILES,uPA generation,DT40 TDP1 CPT,HT1080-NT tox,IL1B secr inh,HT1080 IDH1KD tx,DT40 TDP1 no CPT
COCC(=O)N1CCC(n2nccc2NC(=O)c2ccccc2OC)CC1,10%,-5%,0%,4,-1%,-7%
COc1ccc(C(=O)NNC(=S)NC(=O)/C=C/c2cccs2)cc1,-2%,?,-9%,11,?,?
CCOC1=C2[C@H](c3ccccc3Cl)N(S(=O)(=O)c3ccc(C)cc3)C[C@H]2C(C#N)(C#N)C(C#N)(C#N)C1,·,4.6µM*,-1%,?,-1%,9.2µM*
O=C(Nc1ccccc1)Nc1ccc2ncoc2c1,2%,3%,2%,-63*,0%,-15%
CCOC(=O)[C@]12CCC=C1N(CCC1=CCCCC1)C(=O)[C@H](CC(=O)N1CCN(C(=O)C3CC3)CC1)C2,·,-29%,11%,3,17%,-20%
CCN(CC)CCOC(=O)c1ccc(N/C=C(/C#N)c2nc(-c3cc4ccccc4oc3=O)cs2)cc1,-9%,1.2µM*,-25%,128,-4%,2.3µM*
COc1cc(/C=N/NC(=O)c2cccc([N+](=O)[O-])c2)ccc1OCc1ccc(C)cc1,1%,-3%,9%,-2,5%,-13%
CCn1nc(-c2ccc(C)cc2)nc2c(=O)n(C)c(=O)nc1-2,·,1.6µM*,·,·,·,2.2µM*
Brc1ccc(NC2=Nc3ccccc3CC2)cc1,-2%,?,1%,-8,-9%,16µM*
CC(C)(C)NS(=O)(=O)c1ccc2[nH]c3c(c2c1)CCCCC3,-5%,?,-26%,-21,-22%,?
CCCNc1nc2c(c(=O)n(C)c(=O)n2C)n1Cc1cccc(C)c1,-9%,7.3µM*,?,14,-8%,5.8µM*
Cc1nccn1CCCNCc1c(C(=O)N2CCCCCCC2)nc2ccc(Cl)cn12,12%,0%,-8%,-22,15%,-19%
Cn1nc(C(F)(F)F)c(-c2ccc(Br)cc2)c1NC(=O)Nc1ccc(F)cc1F,7%,?,?,·,18µM*,?
CC(C)CCNC(=O)c1cn(C)c2ccc(S(=O)(=O)N3CCOCC3)cc2c1=O,·,-20%,·,·,·,-19%
O=C1NC(c2cccs2)Nc2sc3c(c21)CCCC3 (stereo not given),-2%,4.1µM*,-7%,16,-1%,3.3µM*
O=C(Cc1cccc2ccccc12)NNC(=O)Nc1cccc(Cl)c1,4%,-9%,16µM*,-30,?,-25%
Cc1ccc(S(=O)(=O)N2CCN(c3nc(-c4ccncc4)nc4ccccc34)CC2)cc1,·,-16%,-11%,·,-28%,11µM*
O=C1CC(c2cccc(O)c2)Oc2ccccc21 (stereo not given),-2%,?,1%,-83*,-5%,?
CCNc1ccccc(C(=O)/C=C/c2ccc3c(c2)OCO3)c1=O,-5%,8.2µM*,-25%,-9,-18%,16µM*
CCn1c2ccccc2c2cc(CN3CCN(Cc4ccccc4C)CC3)ccc21,·,16µM*,·,·,·,?
COc1ccccc1CNC(=O)CCNS(=O)(=O)/C=C/c1ccc(C)cc1,13%,-8%,3%,-55*,3%,-15%
CCOC(=O)C(C)Oc1cccc2c(=O)n(CC(=O)Nc3ccc(OC)cc3)ccc12 (stereo not given),·,-14%,-4%,-55*,0%,-22%
O=C(O)c1ccc(NC2=C(Cl)C(=O)c3ccccc3C2=O)cc1,-13%,15µM*,-10%,10,-16%,13µM*

# High-throughput results from PubChem.
